# Laboratory results as given in the supplement of paper PMC6555819.
# Tests used:
# Assay in all cases: PBM binding z-score (relative to random genomic background probes); higher = stronger binding; sequences stand for … in GC…GCGATTGACAGCGTAGAATGAAGG
# [1] = system: RARb homodimer (NR concentration 270 nM)
# Procedure, shortened: (§1)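 Probes were double-stranded and carried 34-nt variable regions with direct-repeat seeds, single-nucleotide variants, half-site ablations and random human genomic background sequences, printed on custom Agilent 4×180K protein-binding microarrays. Arrays were incubated 1 h with ligand-free nuclear receptor dimers in PBS pH 7.4, 2% milk, 0.02% Triton X-100, 1 mM DTT, 0.2 mg/mL BSA and 0.4 mg/ml salmon testes DNA. Antibodies against each partner (one per run) detected binding, and scanned fluorescence was regression-normalized. Binding z-scores use the random background probes as reference.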
# [2] = system: RARg:RXRa (NR concentration 270 nM, RXRa partner concentration 90 nM)
# Procedure, shortened: as §1
# [3] = system: RARg homodimer (NR concentration 270 nM)
# Procedure, shortened: as §1
# [4] = system: RXRa DBDmut IVT, anti-RXR (DBD mutation: RXRa K156A/R161A, NR concentration 90 nM)
# Procedure, shortened: as §1
# [5] = system: RXRa homodimer (NR concentration 180 nM)
# Procedure, shortened: as §1
# [6] = system: THRa:RXRa (NR concentration 90 nM, RXRa partner concentration 90 nM)
# Procedure, shortened: as §1
# [7] = system: THRa homodimer (NR concentration 90 nM)
# Procedure, shortened: as §1
# [8] = system: VDR homodimer (NR concentration 270 nM)
# Procedure, shortened: as §1
Sequence,PBM binding z-score [1],PBM binding z-score [2],PBM binding z-score [3],PBM binding z-score [4],PBM binding z-score [5],PBM binding z-score [6],PBM binding z-score [7],PBM binding z-score [8]
TCTGCTAGGTCAGTTGGTCAGCAAACGAGCTGCC,2.52,2.78,3.8,0.526,0.98,1.35,-0.0215,-0.695
ACCTCTAGGTAAAAGTTCAGTGAATCCCGAGGAT,2.22,1.17,1.56,0.969,1.22,0.914,-0.324,1.21
AGAACGAGGTTATACGTAGATCAGGGAAGAAAGT,0.438,1.69,1.07,1.54,2.02,1.41,0.179,0.807
TTACCAACGTGAGCTGAGGTCGTTGATCCAACTC,0.839,0.0093,-0.366,0.168,0.547,2.48,1.5,2.12
ACTATTAGTTGACTTAAGGCAACCGATACGACGC,0.11,0.623,0.592,0.8,0.347,2.4,0.592,0.124
ATCTCTAGGTAAAGATAGTTCATTGAATGCAAAT,1.46,1.01,0.983,0.467,0.854,1.28,0.302,1.98
TCGCGTAGGTTACCAATGGGGCATTCAGCTTTCT,0.809,1.42,0.306,0.302,0.572,0.107,-0.509,-0.338
TTACCAAGGTGAGCTGAGGTAGTTGATCCAACTC,0.264,-0.0541,0.00581,-0.913,-0.0499,3.02,0.0435,-0.88
ATATGTAGGTAAAGGGTCATTCAGGTTGGTTCGC,4.14,4.11,3.22,2.01,4.98,3.26,1.71,4.15
AGTCAAAGTTCAGCTAGGTAACGTAAGATATGCT,3.28,4.23,5.17,3.2,2.96,2.46,0.0376,2.26
CTCGAAAGGTCGGTTGAGCTGAGTATACGGATAA,1.27,2.09,2.29,0.709,1.74,0.825,-0.574,-0.476
TTACCAAGGTGAAGGCCGTTGATCCCTCTGTAGA,0.648,0.161,0.236,-0.411,0.286,1.57,0.252,-0.421
CTCGAACGGTCGTGCTCAGGTGAGTATACCAAAC,0.628,0.435,0.489,0.177,-0.088,1.4,0.536,-0.528
ATCTCTAGGTAAGATTCAGTTCAGTGAAGAACGC,0.59,0.513,0.134,0.381,0.0885,0.976,0.542,1.31
GATACAGCGTCAGCTAGAGGCCAGAGTATGGAAA,-0.524,-0.0653,0.0489,-0.648,-0.444,-0.787,-0.942,-0.804
TGAATGAGGTTACAGATCAGGGAACGTGGCGTCG,0.793,1.89,1.4,0.394,2.29,2.67,0.836,0.364
GCAACGAGGGCATTCGAGTTGATAGCATGGCGAT,0.663,0.926,1.45,3.01,0.65,3.31,-0.513,3.27
CCGAGTAGGTTATGGGGCATTCTGGCAACGGTGA,1.05,0.374,0.468,0.11,0.554,0.0308,0.157,0.195
TCTTGTCGATCAGCAGGTTAAGAAAGCTGGCCAA,0.242,-0.108,-0.509,0.615,0.217,0.316,-0.476,-0.421

Sequence,PBM binding z-score [1],PBM binding z-score [2],PBM binding z-score [3],PBM binding z-score [4],PBM binding z-score [5],PBM binding z-score [6],PBM binding z-score [7],PBM binding z-score [8]
ACTAGCGGGCCAAGTTTGGGTCACTCAAACAAAG,2.11,2.14,1.65,-0.0414,1.01,2.43,0.811,0.0653
TCAGACACGTGAAGGTAACTCAGGTACGCAGTCG,0.104,0.176,0.219,1.06,0.661,1.21,-0.125,0.218
CCTACTGGGCCATTCAGAGCTCATTGATCATATG,-0.346,-0.434,-0.184,0.0203,-0.591,-0.578,-0.449,-0.387
GATACAGGGTTAAGGCCAGAGTACGCGTATTGAT,1.34,1.7,1.1,-0.0819,1.76,2.05,0.861,1.02
ATATGTAGGTTACATCCGGGTCCTTCAGGCTATG,0.958,0.862,0.764,0.474,1.07,1.51,0.753,0.68
CAAACTAGGTCAAGGTCAACGTCGGTTTGTGCCA,5.65,6.16,6.86,2.58,5.91,4.62,4.3,3.89
CGAACTTGGTCAGAACAGGACAGTGAAGGATGAT,0.311,0.432,0.829,-0.105,0.172,1.09,-0.102,-0.116
CGAACTAGGTCAGAACAGGACAGCGAAGGATGAT,2.08,2.39,3.18,0.432,1.39,3.82,0.236,-0.0467
GCTATTAGTTGAAAGCGCAACCGAATGATTCTCG,-0.696,-0.258,-0.0474,0.445,-0.166,-0.508,-0.515,-0.738
TCTTGTAGATCAATATAGGTTAAGAAAGTGCGCT,0.819,0.579,0.586,1.31,0.962,1.03,-0.0282,0.0852
TCATATAGCTAAAAGGTGAAAGTCGGTGTGGTAA,1.42,0.817,0.551,0.962,1.4,0.958,0.0793,-0.201
ACTAGCAGGCCAAGGATCACTCAAGATTAGTCCG,-0.025,0.215,0.422,-0.378,0.137,-0.0655,-0.556,-0.55
ATCTCTAGGTGACCAAGTTCAGTGAATGCCGAAC,1.77,1.24,1.38,0.521,0.867,1.5,0.429,2.22
TTACCAAGGTGAAGGTCGTTCATCCCTCTGTAGA,2.21,1.63,1.5,0.548,1.75,2.62,1.08,1.1
TCTGCTAGGTCAACGATGGTCACCTAATCTGCTA,3.63,4.17,4.77,1.06,2.69,3.58,1.37,0.156
CCGAGTAGGTTAAGGGGCATTCAGGCAACGGTGA,1.56,1.08,0.926,0.277,1.43,1.32,0.369,0.685
GCTAGCAGGCCATTTGGGTCACGCAATGACGGGC,2.27,1.79,1.75,-0.208,1.68,2.54,1.19,0.28
CCTACTGGGCCACAAAAGGTCATTGATTCAGTGA,4.58,4.47,3.91,0.362,4.76,3.73,0.921,1.92
CATACAAGGTCAGCTAGGCCAGAGTAGGGACGGC,3.83,5.19,5.79,2.04,4.4,3.54,1.97,1.65

Sequence,PBM binding z-score [1],PBM binding z-score [2],PBM binding z-score [3],PBM binding z-score [4],PBM binding z-score [5],PBM binding z-score [6],PBM binding z-score [7],PBM binding z-score [8]
GTACCAACGTGAATAGGTCGTTGATGAGTAGGCG,0.16,0.141,0.237,-0.361,0.489,-0.22,-1.03,-0.24
TCTAGCGGGCCAGAGGGTCACTCAAGAGGTACGG,2.86,2.61,1.98,0.0957,2.37,1.51,-0.522,0.587
TCTGCTAGTTCAACGATGGTCAGCTAATCTGCTA,0.82,0.768,1.03,1.32,0.188,0.928,-1.34,0.129
ACTCGGAGGACAATGGTCAGAGCTACGCCAGTGA,0.454,0.217,0.925,0.216,-0.0471,0.235,-0.526,-0.36
CCAGACAGGTGAAAGGTAACTCATTCTGGTACGC,0.992,1.41,0.877,0.192,2.12,1.13,0.167,0.0322
CTCGGAAGGTCGGTTGAGGTGAGTATACGGATAA,1.62,1.28,1.86,0.318,0.83,4.59,1.32,0.205
GGAACGAGGGCAAAGTTGATGGCATCTGTCGACG,1.32,2.05,1.74,2.62,1.97,1.55,-0.087,1.7
TCTGCTAGGTCAGTTGGTCGGCTAACGAGCTGCC,2.21,2.28,3.11,0.384,0.902,1.17,-0.205,-1.1
TCAGACAGGTGAAGGTAGCTCAGGTACGCAGTCG,0.62,0.413,0.456,1.13,0.741,0.667,0.148,-0.026
TGAATGAGGTTAAAGATCATGGAACGTGGCGTCG,0.734,2.46,1.32,0.839,4.34,2.79,0.35,0.314
TTACCAAGGTGAGCTGAGGTCGATGATCCAACTC,1.56,1.03,1.05,-0.52,1.06,4.48,1.6,0.355
CCTATTAGTTGACGATAAGGGCAACCGAAGCTCG,1.43,0.95,0.873,0.16,0.582,1.57,0.591,0.415
CCTACTGCGCCAAAGGTCATTGATTCCAATGCTC,4.88,5.4,4.69,2.16,6.21,3.46,1.9,3.56
ATCGAAAGGTCGACGAGGTGAGTATCCACCGTTT,2.9,4.16,4.03,1.27,4.38,3.78,1.01,0.828
ACTATTAGTTGACTTAGAGCAACCGATACGACGC,-0.15,0.294,0.597,0.671,0.318,0.0226,0.0225,-0.0313
AGAATGAGGTTAAGATCAGAGAAACAGAATACAT,0.686,2.05,1.45,0.652,2.36,2.29,0.47,0.291
TAGCCTAGGTCATTCAAGGGCCAGTATAGAAAGC,3.38,5.84,4.64,1.71,3.14,4.3,0.514,1.25
TCATATAGGTAAAAGGTGAAAGACGGTGTGGTAA,1.74,2.01,0.857,1.7,3.05,1.55,0.208,0.152
